The source made the active and inactive calls.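 How the source made its calls, unless noted: active means inhibition above 20% together with a positive visual image hit; inconclusive means visual image hit but inhibition not above 20%; inactive means no visual image hit.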
Tests used:
[1] = inhibitors of TNFa-induced NFkB p65 translocation, primary screen, imaging, HUVEC, MLSMR starter and 10KST1 sets (AID 438); conditions: HUVEC TNFa-induced p65 nuclear translocation; cell count: measured here: nuclei count (cytotoxicity indicator), at 2.08 µM; inhibition: at 2 µM, stronger effect = higher value, 0% TNFa-plus-vehicle, 100% no-TNFa wells;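 further: compound added about 3h40 before a 20 min TNFalpha stimulation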;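 on inhibition: signal is the nuclear over cytoplasmic p65 intensity ratio per well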
[2] = inhibitors of mutant huntingtin aggregation, primary screen, imaging, exon1htt(103Q)mCFP cells, high-content imaging (AID 483;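 active means visual image review flags a hit and inhibition of aggregation exceeds 20%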;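 further: compound exposure lasted 3 days before fixation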;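 on nuclei count: percent of the per-plate median nuclei count of sample wells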); conditions: exon1htt(103Q)mCFP cell line, aggregate imaging, at 2 µM; inhibition of aggregation: stronger effect = higher value; nuclei count: measured here: cell count, toxicity
[3] = inhibitors of E-selectin induction by TNFa, primary screen, imaging, HUVEC, immunofluorescence, MLSMR starter and 10KST1 sets (AID 487;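 active means visually confirmed hit in the image check and inhibition above 20%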;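 on inhibition: signal is fraction of cell area covered by stained E-selectin grains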;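 on nuclei count: 100% = median nuclei count of all wells on the same plate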); conditions: HUVEC TNFalpha-induced E-selectin immunofluorescence imaging, at 2 µM; inhibition: stronger effect = higher value; nuclei count: measured here: cell number, toxicity
[4] = molecular target: Voltage-gated potassium channel subunit beta-2 (Rattus norvegicus) (UniProt P62483); test: KvBeta enzyme negative modulators, primary screen, biochemical, NADPH fluorescence (AID 622;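 active means fluorescence slope higher than the sample average by over 3 SD, cut at about -0.22 in these data, passing the limit was not always enough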;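 further: slope of raw intensity against log time taken from 70 to 1610 s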); conditions: recombinant KvBeta, 4-cyanobenzaldehyde reduction, at 10 µM, stronger effect = higher value
Voltage-gated potassium channel subunit beta-2 (Rattus norvegicus), sequence (P62483 whole entry, looked up): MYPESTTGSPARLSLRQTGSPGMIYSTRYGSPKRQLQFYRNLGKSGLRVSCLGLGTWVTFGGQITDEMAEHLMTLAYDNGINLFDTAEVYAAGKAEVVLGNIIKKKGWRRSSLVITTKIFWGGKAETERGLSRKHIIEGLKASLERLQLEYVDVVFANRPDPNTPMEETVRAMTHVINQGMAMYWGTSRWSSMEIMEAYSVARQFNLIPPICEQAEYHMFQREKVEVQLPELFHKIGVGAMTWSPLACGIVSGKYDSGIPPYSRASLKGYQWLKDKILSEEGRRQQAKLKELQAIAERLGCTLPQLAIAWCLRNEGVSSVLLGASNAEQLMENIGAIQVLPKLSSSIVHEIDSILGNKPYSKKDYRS

[5] = molecular target: Voltage-gated potassium channel subunit beta-2 (Rattus norvegicus) (UniProt P62483); test: KvBeta positive modulators, primary screen, biochemical, NADPH fluorescence (AID 623;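 active means NADPH fluorescence slope more negative than the mean of all samples by about 3 SD, 99.7% confidence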;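 further: fluorescence intensity change per second fitted from 20 to 320 s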); conditions: Recombinant KvBeta, NADPH fluorescence decrease slope, 10 min; at 10 µM; stronger effect = lower value
[6] = molecular target: Alpha-2C adrenergic receptor (Homo sapiens) (UniProt P18825); test: modulators of alpha2C/GIRK thallium flux, primary screen, cell-based, HEK293 alpha2C/GIRK1/2 (AID 624;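 active means fluorescence slope after compound addition differing from the mean of all screened samples at 99.7% confidence, in either direction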;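 further: slope of fluorescence ratio to pre-addition baseline per second over 15 to 24 s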); conditions: thallium flux BTC fluorescence, at 10 µM, actives lie on both sides
Alpha-2C adrenergic receptor (Homo sapiens), sequence (P18825 whole entry, looked up): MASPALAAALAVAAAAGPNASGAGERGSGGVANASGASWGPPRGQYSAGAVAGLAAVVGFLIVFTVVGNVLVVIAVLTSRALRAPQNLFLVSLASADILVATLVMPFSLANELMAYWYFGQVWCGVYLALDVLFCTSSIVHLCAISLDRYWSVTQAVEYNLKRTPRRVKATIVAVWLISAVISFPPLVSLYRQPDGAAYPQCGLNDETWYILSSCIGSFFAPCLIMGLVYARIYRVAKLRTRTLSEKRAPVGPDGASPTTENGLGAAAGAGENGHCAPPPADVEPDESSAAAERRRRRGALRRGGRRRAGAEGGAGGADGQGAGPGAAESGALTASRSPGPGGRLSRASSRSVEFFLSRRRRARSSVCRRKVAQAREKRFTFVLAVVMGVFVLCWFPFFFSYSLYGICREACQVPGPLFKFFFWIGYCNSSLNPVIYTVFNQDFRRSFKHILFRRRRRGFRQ

[7] = inhibitors of Sendai virus-induced IRF3 signaling, primary screen, TLR/RLR signaling modifier project, cell-based, Sendai virus stimulus, luciferase, 10K MLSCN set (AID 602276;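 active means inhibition at or above 50% at 10 µM; inactive means inhibition below 50%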;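 further: firefly luciferase from ISG56 promoter only with Renilla not read in this screen; 0% = Sendai virus plus DMSO and 100% = medium plus DMSO without virus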); conditions: HEK293 RL24 IRF3 luciferase reporter, at 10 µM, stronger effect = higher value
[8] = inhibitors of poly I:C-induced TLR3 signaling, primary screen, cell-based, poly I:C stimulus, luciferase, 10K MLSCN set (AID 602277;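 active means inhibition of the reporter signal at or above 50%; inactive means inhibition below 50%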); conditions: HEK293-TLR3 RL24 IRF3 luciferase reporter, at 10 µM, stronger effect = higher value

Structure (SMILES)	cell count [1]	inhibition [1]	inhibition of aggregation [2]	nuclei count [2]	inhibition [3]	nuclei count [3]	fluorescence slope [4]	NADPH fluorescence slope [5]	slope [6]	inhibition [7]	inhibition [8]
COC(=O)c1ccccc1NC(=O)c1ccc(COc2ccccc2)o1	845	-8.3% (inactive)	6.6% (inactive)	113%	-19.3% (inactive)	114%	-0.63 (inactive)	-3.5e-05 (inactive)	0.00572 (inactive)	-25.9% (inactive)	-60.3% (inactive)
CCN(CCNC(=O)C1CCN(S(C)(=O)=O)CC1)c1ccccc1	395	3.8% (inactive)	-13.1% (inactive)	113%	-24.7% (inactive)	117%	-0.32 (inactive)	-3e-05 (inactive)	0.00548 (inactive)	15.1% (inactive)	25.2% (inactive)
CCc1nnc(NC(=O)CSc2nnc(CSc3nc(C)cc(C)n3)n2CC)s1	424	-5% (inactive)	-13.6% (inactive)	128%	-40.7% (inactive)	129%	-0.37 (inactive)	8.3e-06 (inactive)	0.00824 (inactive)	-5.81% (inactive)	-12.1% (inactive)
COc1cccc(-c2nc(CS(=O)CC(=O)NCCCOC(C)C)c(C)o2)c1 (centres undefined)	193	-13% (inactive)	5.9% (inactive)	119%	-27.1% (inactive)	95.8%	-0.486 (inactive)	-9.9e-06 (inactive)	0.00479 (inactive)	11.4% (inactive)	7.08% (inactive)
CC(C)(C)c1ccc(C(=O)Nc2cnccn2)cc1	351	1.7% (inactive)	7.6% (inactive)	100%	11.6% (inactive)	108%	-0.379 (inactive)	-6.5e-05 (inactive)	0.0039 (inactive)	-50.1% (inactive)	-138% (inactive)
CCSc1nnc(NC(=O)c2ccccn2)s1	351	2.9% (inactive)	13.2% (inactive)	85.6%	21.4% (inactive)	102%	-0.583 (inactive)	3.3e-06 (inactive)	0.00493 (inactive)	4.15% (inactive)	15.7% (inactive)
O=C(CCSc1nc(-c2ccco2)cc(C(F)(F)F)n1)Nc1ccc2c(c1)OCO2	429	1.8% (inactive)	30.3% (inactive)	95.1%	-52.9% (inactive)	161%	-0.386 (inactive)	2.5e-05 (inactive)	0.00312 (inactive)	-4.65% (inactive)	-14.1% (inactive)
O=C(COc1ccccc1F)NC1CC1	235	-13% (inactive)	14.4% (inactive)	92.8%	19.9% (inactive)	100%	-0.395 (inactive)	-4.8e-05 (inactive)	0.0037 (inactive)	-0.955% (inactive)	11% (inactive)
CCOC(=O)c1ccc(NC(=O)c2ccc(NS(C)(=O)=O)cc2)cc1	473	-4.3% (inactive)	8.8% (inactive)	95.3%	32.9% (inactive)	95.1%	-0.401 (inactive)	4e-05 (inactive)	0.00834 (inactive)	6.57% (inactive)	11.9% (inactive)
CCN(CC)S(=O)(=O)c1ccc2c(c1)nc(SCC(=O)NC1CC1)n2-c1ccccc1OC	531	-14.3% (inactive)	9.5% (inactive)	109%	-137% (inactive)	125%	-0.598 (inactive)	-7.2e-06 (inactive)	0.00577 (inactive)	14.2% (inactive)	48.2% (inactive)
Cc1cccc(CC(=O)Nc2c3c(nn2-c2cccc(Cl)c2)CS(=O)C3)c1 (centres undefined)	394	1% (inactive)	-17.3% (inactive)	106%	-27.9% (inactive)	110%	-0.57 (inactive)	2.8e-05 (inactive)	0.00504 (inactive)	-10.3% (inactive)	-33.4% (inactive)
Fc1cccc(Nc2cc(-n3cccn3)ncn2)c1	553	-8.3% (inactive)	-0.2% (inactive)	89.5%	-65.9% (inactive)	109%	-0.509 (inactive)	-7.2e-05 (inactive)	0.00508 (inactive)	-32.7% (inactive)	-66.1% (inactive)
CCN(CC)C(=O)CSc1nnc([C@@H](N)Cc2ccccc2)o1	673	1.7% (inactive)	-2.7% (inactive)	84.3%	-0.8% (inactive)	96%	-0.499 (inactive)	1.4e-05 (inactive)	0.00547 (inactive)	15.4% (inactive)	22% (inactive)
CCCc1cc(=O)[nH]c(/N=C(\N)Nc2ccccc2)n1	826	3.6% (inactive)	-12.7% (inactive)	94.3%	-95.3% (inactive)	138%	-0.431 (inactive)	-2.5e-05 (inactive)	0.0048 (inactive)	12.3% (inactive)	16.6% (inactive)

From PubChem BioAssay
